Results on 72 compounds are retold here after PubChem BioAssay.

A word on the inhibition: it is the change of the read-out against control, counted positive when it falls.

The subject of test [1] is transactivating tegument protein VP16 (Human herpesvirus 1). As to the kind of experiment: compounds suppressing VP16-driven luciferase signal – cell-based, luminescence, single concentration, counter-screen for SRC2 inhibitor project (AID 652007). The following applies: cell-based VP16 transactivation luciferase reporter, at 8.9 µM, active compounds read high. In general terms: A counterscreen serves to expose hits that act by an unwanted route or on another target.

Test [2] concerns the target Nuclear receptor coactivator 2 (Homo sapiens) (UniProt Q15596). Put plainly: inhibition of GAL4-SRC2 driven luciferase expression – cell-based, luminescence, HEK293, triplicate, confirmation (AID 652008;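 active = mean inhibition above 46.5%, the solvent-only control mean plus 3 SD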;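 also: 0% = DMSO-treated cells and 100% = Gossypol at 36 µM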). The following applies: HEK293 GAL4-SRC2 luciferase reporter, at 8.9 µM, active compounds read high. Background: Reporter assays use an easily measured gene product as a stand-in for the process of interest.

A number with no mark means an inactive call. Activity calls are given as the source filed them. Rule as the data show it, unless noted: active = inhibition above about 36%; inactive = the rest.

Sequence of Nuclear receptor coactivator 2 (Homo sapiens) (Q15596 whole entry, looked up, the tested form may be a part): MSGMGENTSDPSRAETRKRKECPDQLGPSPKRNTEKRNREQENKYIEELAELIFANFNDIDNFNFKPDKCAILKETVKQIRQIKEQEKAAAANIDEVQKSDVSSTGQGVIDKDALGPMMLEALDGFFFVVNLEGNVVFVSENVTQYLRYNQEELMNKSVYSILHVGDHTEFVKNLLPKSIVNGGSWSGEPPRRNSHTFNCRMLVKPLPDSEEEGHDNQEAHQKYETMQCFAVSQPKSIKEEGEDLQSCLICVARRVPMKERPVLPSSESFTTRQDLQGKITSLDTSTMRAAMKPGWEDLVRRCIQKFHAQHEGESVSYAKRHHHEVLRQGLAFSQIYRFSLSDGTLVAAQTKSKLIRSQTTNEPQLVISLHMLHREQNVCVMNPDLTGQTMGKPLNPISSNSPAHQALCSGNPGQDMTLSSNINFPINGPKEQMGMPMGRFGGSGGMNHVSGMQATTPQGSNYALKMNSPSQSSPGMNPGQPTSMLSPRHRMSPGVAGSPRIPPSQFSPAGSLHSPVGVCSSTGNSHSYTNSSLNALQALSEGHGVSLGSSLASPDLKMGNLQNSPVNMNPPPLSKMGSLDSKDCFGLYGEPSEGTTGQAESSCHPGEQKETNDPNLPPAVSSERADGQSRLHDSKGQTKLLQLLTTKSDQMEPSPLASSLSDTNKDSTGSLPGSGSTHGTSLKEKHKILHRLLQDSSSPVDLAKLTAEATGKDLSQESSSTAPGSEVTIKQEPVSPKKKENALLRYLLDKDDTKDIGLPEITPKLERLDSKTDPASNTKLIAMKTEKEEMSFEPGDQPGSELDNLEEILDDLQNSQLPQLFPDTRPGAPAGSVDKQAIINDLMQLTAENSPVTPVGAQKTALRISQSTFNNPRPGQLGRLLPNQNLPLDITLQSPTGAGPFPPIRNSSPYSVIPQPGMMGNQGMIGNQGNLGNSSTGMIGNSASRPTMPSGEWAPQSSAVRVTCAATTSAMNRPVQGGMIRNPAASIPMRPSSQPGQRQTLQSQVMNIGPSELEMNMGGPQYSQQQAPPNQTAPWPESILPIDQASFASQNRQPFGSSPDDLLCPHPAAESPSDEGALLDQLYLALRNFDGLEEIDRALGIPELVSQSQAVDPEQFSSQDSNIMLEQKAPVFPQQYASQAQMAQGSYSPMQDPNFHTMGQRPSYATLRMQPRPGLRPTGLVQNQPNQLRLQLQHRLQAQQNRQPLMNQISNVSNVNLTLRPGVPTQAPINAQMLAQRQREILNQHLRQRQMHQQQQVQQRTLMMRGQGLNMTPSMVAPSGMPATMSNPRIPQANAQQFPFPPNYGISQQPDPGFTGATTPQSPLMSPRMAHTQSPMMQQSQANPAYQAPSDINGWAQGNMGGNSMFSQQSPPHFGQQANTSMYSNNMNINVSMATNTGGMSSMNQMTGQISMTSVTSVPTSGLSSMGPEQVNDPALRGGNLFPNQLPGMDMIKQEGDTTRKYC

With `O=C(NC1CCCC1)C(c1ccccc1)n1c(CSCCOc2ccccc2)nc2ccccc21` (centres undefined), the inhibition in test [1] was 47.1% (active); in test [2], 80.3% (active).
In the case of `COc1ccccc1C(=O)NCc1ccc(-c2nc3ccccc3s2)cc1`, the inhibition in test [1] is -14%; in test [2] it was 22.1%.
For `O=C(O)COc1ccccc1/C=N/NC(=O)Cc1csc(Nc2cccc(C(F)(F)F)c2)n1` the same measures were -15.7% and -14.6%.
With `COc1ccc(C#Cc2ccc3c(c2)[C@H]2[C@H](CCN2S(=O)(=O)c2ccccc2F)[C@H](CO)N3C)cc1`, the figures for the inhibition in test [1] and in test [2] were -5.48% and 8.22%, respectively.
For `O=C(CCl)N1c2ccccc2CCc2ccccc21`, in that order: 29.1% and 31.7%.
For `CC(=O)N(Cc1ccc(F)cc1)C1=C(NCCc2ccccc2)C(=O)c2ccccc2C1=O`, in that order: 14.1% and 20%.
As for `CN1C(=O)C(c2cn(C)c3ccccc23)(c2cn(C)c3ccccc23)c2cc(F)ccc21`, the inhibition was 11.8% in test [1] and -37.4% in test [2].
For `COCCN(C(=O)CCC(=O)Nc1nccs1)C(C(=O)NC(C)(C)C)c1ccc(C)cc1` (centres undefined) the same measures were 11.2% and 5.44%.
For `O=C(Cn1cnc2ccccc21)N/N=C/C(Br)=C/c1ccccc1` the same measures were -14% and -5.7%.
As for `CCC(Cc1ccccc1)NC(=O)C1CCN(c2nn3c(=O)cc(C)nc3s2)CC1` (centres undefined), the inhibition in test [1] was -17.6%; in test [2], -18.8%.
For the compound `CCN1CCN(C(c2ccc(C(F)(F)F)cc2)c2ccc3cccnc3c2O)CC1` (centres undefined), the values for the inhibition in test [1] and in test [2] were -15.7% and 13.2%, respectively.
For `Cc1ccc(NC(=O)C2CCN(S(=O)(=O)c3ccc(N4CCCC4=O)cc3)CC2)cc1Cl` the same measures were 31% and 46.4%.
For `COc1ccc(S(=O)(=O)N2CCCC(C(=O)NCc3ccncc3)C2)cc1` (centres undefined) the same measures were -0.24% and 10.6%.
For `Cc1nc(NCc2ccco2)c2c(C)c(C)sc2n1`, in that order: 12% and 38%.
Consider `CCn1ccnc1CNC(=O)C1CCC(=O)N(Cc2ccccc2F)C1` (centres undefined), for which the inhibition in test [1] was -4.87%; in test [2], -23.7%.
For `Cc1ccc(S(=O)(=O)N2CCC(C(=O)Nc3ccc(S(=O)(=O)N4CCOCC4)cc3)CC2)cc1` the same measures were 8% and 30.2%.
As for `CC12CCC(=O)C=C1CCC1C2CCC2(C)C(c3csc(N)n3)CCC12` (centres undefined), the results for the inhibition in test [1] and in test [2] were 10.2% and 24.6%, respectively.
For `Cc1ccc(C(=O)O/N=C(\N)c2ccccn2)cc1`, the inhibition is -66.4% in test [1] and -57% in test [2].
Turning to `CCOc1ccc(-c2cc(CCCC(=O)NCCc3ccc(OC)c(OC)c3OC)no2)cc1`, the inhibition in test [1] was 12.8%; in test [2], 34.7%.
As for `CCS(=O)(=O)Nc1ccc(C2=NN(C(=O)c3ccco3)C(c3cccs3)C2)cc1` (centres undefined), the inhibition in test [1] was -5.61%; in test [2], -29.7%.
For `CC(C)(C)NS(=O)(=O)c1ccc(Oc2ncc(C(F)(F)F)cc2Cl)cc1` the same measures were -20% and 14.2%.
For `CCC1CN(C(=O)NCc2cccc(OC)c2)c2ccccc2O1` (centres undefined), in that order: -11.8% and -14.7%.
For `COc1ccc2c(n1)Sc1nc3ccccc3nc1N2`, the inhibition in test [1] was -80.4%; in test [2], -87.5%.
For `CCOc1ccc(-c2cc(CCCC(=O)NCc3ccco3)no2)cc1` the same measures were 16.9% and 37.5%.
For `O=C(CSCc1ccc(C(=O)O)cc1)Nc1ccccc1`, in that order: -18.8% and -31.5%.
For `CC(=O)Nc1nc(-c2ccc3c(c2)CCN3C(=O)C2CC2)c(C)s1`, in that order: 13.2% and 49.3% (active).
Turning to `O=C(O)c1ccccc1C(=O)Nc1ccc(Oc2ccc3ccccc3c2)cc1`, the inhibition in test [1] is 36.4% (active); in test [2], 28%.
For `COc1cc(OC)c2c(-c3cccc(-c4ccc(N(C)C)cc4)c3)cc(=O)oc2c1`, the results for the inhibition in test [1] and in test [2] were -17.4% and 27.6%, respectively.
For `Cc1nn(Cc2ccc(C(=O)NC(C)(C)C)o2)c(C)c1Br` the same measures were 5.83% and 17.8%.
For `O=C(O)CCSc1ncnc2sc(-c3ccccc3)cc12` the same measures were 67.7% (active) and 88.4% (active).
For the compound `NNC(=O)COc1ccc(C(F)(F)F)cc1`, the inhibition in test [1] was -3.76%; in test [2], 4.91%.
`COc1ccc(-c2cc(C(=O)O)c(C)o2)cc1OC`: the inhibition in test [1] is -74%; in test [2], -11.1%.
Turning to `Cc1ccc(C2=[N+]([O-])C3(CCCCC3=O)N(O)C2(C)C)cc1` (centres undefined), the figures for the inhibition in test [1] and in test [2] were -5.08% and -2.69%, respectively.
For `Clc1ccccc1/C=C/c1nc(-c2ccccn2)no1`, in that order: -11.4% and 18.9%.
For `Cc1cccc(C)c1NC(=O)CN1CCN(C/C=C/c2ccccc2)CC1`, in that order: -15.1% and -3.36%.
For `Cc1ccc(C)c(-c2nc3cc(N)ccc3o2)c1` the same measures were 36.8% (active) and 55% (active).
Turning to `CC(=NCc1ccco1)c1c(C)[nH]n(-c2nc3ccccc3s2)c1=O`, the values for the inhibition in test [1] and in test [2] were -24% and 14.3%, respectively.
For `N#Cc1ccc(-c2ccc(OCC(=O)Nc3cccnc3)cc2)cc1`, the values for the inhibition in test [1] and in test [2] were -9.35% and 52.6% (active), respectively.
For `Cc1cc(C(=O)NNS(=O)(=O)c2cc(C(=O)O)ccc2Cl)c(C)n1-c1ccccc1`, in that order: 2.27% and 45.4%.
For `CC1=CC(C)(C)Nc2ccc(OC(=O)C(C)N3C(=O)c4ccccc4C3=O)cc21` (centres undefined) the same measures were -33.8% and 20.7%.
For `COCCNC(=O)/C(C#N)=C/c1cc(C(C)C)c(OC)cc1C` the same measures were -4.35% and 16.8%.
On to `CC(=O)Nc1cc(=O)c2cccnc2[nH]1`, for which the inhibition was -8.33% in test [1] and -9.24% in test [2].
Take `CCN(CC)c1ccc(NC(=O)CCCCC(=O)Nc2ccc(N(CC)CC)cc2)cc1`: the results for the inhibition in test [1] and in test [2] were 16.2% and 48.3% (active), respectively.
For `COc1ccc(-c2cn3cccnc3n2)cc1NC(=O)C(C)Oc1ccccc1` (centres undefined), the inhibition in test [1] was -18.1%; in test [2] it was -20.2%.
Regarding `Cc1ccc(NC(=O)Cn2cccc2C2=NC(c3ccccc3)CO2)cc1C` (centres undefined), the results for the inhibition in test [1] and in test [2] were -8.04% and -4.44%, respectively.
For `CCN(CC)C(=O)C1CCCN(c2ncnc3c2cnn3-c2cccc(C)c2)C1` (centres undefined), in that order: -13.2% and 30.7%.
Take `CN1CCN(c2nc3ccccc3nc2C(C#N)S(=O)(=O)c2ccccc2)CC1` (centres undefined): the values for the inhibition in test [1] and in test [2] were 10.5% and 20.1%, respectively.
For `Cc1cc(C(=O)C(C)OC(=O)c2ccc(NC(=O)CC#N)cc2)c(C)n1-c1ccccc1` (centres undefined) the same measures were -36% and 26.3%.
For `O=C(CCCN1C(=O)/C(=C/c2ccccc2Cl)SC1=S)NNC(=O)c1ccc(Cl)cc1`, in that order: 73.7% (active) and 82% (active).
As for `O=C(Nc1nnc(SCc2ccc(F)cc2)s1)c1cccnc1Cl`, the inhibition in test [1] was -9.69%; in test [2], -19.9%.
Take `CCOC(=O)C1=CCN(S(=O)(=O)c2ccc(C)cc2)C1c1ccccc1F` (centres undefined): the inhibition in test [1] was -19.3%; in test [2] it was -7.88%.
In the case of `COc1ccc(O)c(/C=N/NC(=O)c2ccc(CSc3nc(C)cc(C)n3)cc2)c1`, the results for the inhibition in test [1] and in test [2] were 0.19% and 26.4%, respectively.
For `COc1ccc(S(=O)(=O)N/N=C\c2ccc3c(c2)OCO3)c(OC)c1`, in that order: 10.4% and 34.9%.
For `Cc1ccc(CS(=O)(=O)c2ncc(Cl)c(C(=O)Nc3nnc(C(C)C)s3)n2)cc1`, in that order: 27.3% and 51.9% (active).
For `CC(C)(C)c1ccc(-c2noc(CCC(=O)NCC3CCCO3)n2)cc1` (centres undefined) the same measures were 42.1% (active) and 67.2% (active).
Turning to `CN(C)c1ccc(NC(=S)c2ccccn2)cc1`, the inhibition in test [1] is 1.77%; in test [2], 59.6% (active).
In the case of `Cc1nc2scc(C)n2c(=O)c1S(=O)(=O)Nc1ccc(OC(F)(F)F)cc1`, the results for the inhibition in test [1] and in test [2] were -5.83% and 6.78%, respectively.
For `O=C(Cc1ccc([N+](=O)[O-])cc1)Nc1cccc(C(=O)N2CCCCC2)c1` the same measures were 13.5% and 23.7%.
For `Cn1nnnc1Sc1ncnc2scc(-c3ccc(C#N)cc3)c12` the same measures were 12.5% and 30.8%.
For `CCOC(=O)CCC(=O)c1c(C)oc2ccc(OC)cc12` the same measures were 6.24% and -15%.
With `Cc1ccc(C(=O)O/N=C(\N)c2ccccn2)cc1C`, the results for the inhibition in test [1] and in test [2] were -29.9% and -24.9%, respectively.
For `CC(C)Cc1nnc(NC(=O)CCC(=O)N2CCN(Cc3ccccc3)CC2)s1`, in that order: 8.01% and 17.4%.
For `O=C(CCl)N(Cc1cc(=O)[nH]c2ccccc12)c1ccccc1` the same measures were 38.6% (active) and 50.5% (active).
For `CCOC(=O)C1=C[C@@H](c2ccccc2)N(S(=O)(=O)c2ccc(C)cc2)[C@H]1c1ccc(F)cc1` the same measures were -7.61% and -5.87%.
In the case of `COc1cccc2c1C(CO)N1C(C#N)C3CC(C(=O)O)C(C1C2)N3C` (centres undefined), the inhibition in test [1] is 40.5% (active); in test [2], 66.1% (active).
For `Cc1c(CCC(=O)O)c(=O)oc2cc3oc4c(c3cc12)CCCC4` the same measures were 49.3% (active) and 69.2% (active).
For `Cc1cc(N/N=C/c2ccc(O)cc2)nc(NS(=O)(=O)c2ccccc2)n1`, in that order: -14.1% and 16.5%.
For `O=[N+]([O-])c1ccc(-c2ccc(S(=O)(=O)NCCN3CCCC3)cc2)cc1`, the figures for the inhibition in test [1] and in test [2] were 12.2% and 17.4%, respectively.
As to `CCOC(=O)N1C(=O)[C@@](c2ccc(Cl)cc2)(C(C)C)N1C(=O)OCC`, the inhibition in test [1] is -14%; in test [2] it was 16.6%.
For `C=CCc1c(C)nc(SC(C)C)[nH]c1=O` the same measures were 0.2% and -25.4%.
`COc1cc(/C=C/C(=O)c2ccc3c(c2)OCCO3)cc(OC)c1OC`: the inhibition is 5.55% in test [1] and 29.2% in test [2].
Take `CCN1C=CC(=C2C(=O)c3ccccc3C2=O)C=C1`: the figures for the inhibition in test [1] and in test [2] were 42.3% (active) and 58.6% (active), respectively.
